From PubChem BioAssay (NCI) come the findings set out here.

Compounds without any hit were thinned out: in the full panel of roughly 83,000, 20% have a hit.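 Negative percent growth values reflect cell death: -40 means 40% of the cells present at the start died, and -100 means all died.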 A number with no mark means an inactive call. Calls of active or inactive are those of the source. How the source made its calls: active means growth percent below 10; inactive means the rest.

Among the test systems are HCT-15 colon; HT29 colon; SNB-75 CNS; SNB-19 CNS; U251 CNS; PC-3 prostate; SK-MEL-5 melanoma; UACC-62 melanoma; SK-MEL-28 melanoma; SK-MEL-2 melanoma; SN12C renal; UO-31 renal; TK-10 renal; ACHN renal; CAKI-1 renal; A498 renal; CCRF-CEM leukemia; MOLT-4 leukemia; LOX IMVI melanoma; EKVX NSCLC.
What all share (test): NCI-60 one-dose screen, 48 h (100 = growth as untreated, 0 = no growth, -100 = all killed)
Conditions in all cases: 10 µM unless noted

For the molecule `N#CC1=C(N)Oc2c(ccc3ccccc23)C1c1cccs1` (stereo unspecified), the growth was 13.5% in the test with HCT-15 colon; 5.33% (active) in the test with HT29 colon; 4.67% (active) in the test on SNB-75 CNS; 49.7% in the test with SNB-19 CNS; 13.3% in the test on U251 CNS; 22.5% with PC-3 prostate. Further, the growth is -35.9% (active) in the test with SK-MEL-5 melanoma; 29.3% in the test with UACC-62 melanoma; 41.1% with SK-MEL-28 melanoma; 52.5% with SK-MEL-2 melanoma; 26.5% in the test on SN12C renal; 46.5% in the test with UO-31 renal. Further, the growth is 77.6% in the test with TK-10 renal; 35.2% in the test on ACHN renal; 48.9% in the test on CAKI-1 renal; -5.58% (active) in the test with A498 renal; 5.17% (active) in the test with CCRF-CEM leukemia; 1.98% (active) with MOLT-4 leukemia.

`COc1ccc2nc3cc(Cl)ccc3c(N3CCN(c4ccnc(N5CCOCC5)n4)CC3)c2c1`: the growth with HCT-15 colon was 8.96% (active); in the test with HT29 colon, -18.2% (active); in the test on SNB-75 CNS it was 66.8%; in the test with SNB-19 CNS it was 95.5%; in the test with U251 CNS, 64.2%; in the test on PC-3 prostate it was 67.2%. The growth was 88.4% in the test with SK-MEL-5 melanoma; 91.9% with UACC-62 melanoma; 35.9% in the test on SK-MEL-28 melanoma; 32.3% in the test with SN12C renal; 57.2% in the test with UO-31 renal; 63.7% in the test with TK-10 renal. The growth was 27.4% with ACHN renal, 59.7% in the test with CAKI-1 renal, 60.6% in the test on A498 renal and -18.4% (active) in the test with CCRF-CEM leukemia.

Consider `COc1ccc(-c2c(C)noc2-c2ccc(O)cc2O)cc1`, for which the growth in the test with HCT-15 colon was 68.8%; with HT29 colon, 102%; in the test with SNB-75 CNS, 90.9%; in the test with SNB-19 CNS, 104%; with U251 CNS it was 93.8%; in the test with PC-3 prostate, 71.8%. The growth in the test on SK-MEL-5 melanoma is 80.4%; with UACC-62 melanoma, 90.7%; in the test on SK-MEL-28 melanoma it was 105%; in the test with SK-MEL-2 melanoma, 101%; with SN12C renal, 85.7%; with UO-31 renal it was 87.3%. The growth with TK-10 renal was 99.8%; with ACHN renal it was 90.3%; with CAKI-1 renal, 95.8%; in the test with A498 renal it was 88%; with CCRF-CEM leukemia, 71.7%; in the test with MOLT-4 leukemia, 59.1%.

As to `O=S(=O)(Nc1ccc(Cl)cc1Cl)c1ccc(-c2cnc(C3CC3)o2)cc1`, the growth with HCT-15 colon was 24.3%; with HT29 colon, 1.27% (active); in the test on SNB-75 CNS, 5.51% (active); with SNB-19 CNS, 43.6%; in the test with PC-3 prostate, 28.1%; in the test on SK-MEL-5 melanoma it was 8.59% (active). Further, the growth in the test with UACC-62 melanoma was 35.3%; with LOX IMVI melanoma it was 43.3%; in the test on SK-MEL-28 melanoma, 55.3%; in the test on SK-MEL-2 melanoma, 33.3%; in the test on EKVX NSCLC, 38.1%; in the test with SN12C renal it was 51.4%. Moreover, the growth is 53.7% in the test with UO-31 renal; 48.4% in the test with TK-10 renal; 53.6% with ACHN renal; 38.8% in the test on CAKI-1 renal; -21% (active) with A498 renal; 18.6% with CCRF-CEM leukemia. The growth with MOLT-4 leukemia is 24.3%.

As for `CSc1nc(NCCO)c(C#N)c(-c2cccc(N)c2)n1`, the growth in the test with HCT-15 colon is 98.1%; in the test on HT29 colon it was 108%; in the test on SNB-75 CNS, 58.5%; with SNB-19 CNS, 96%; in the test with PC-3 prostate it was 94.7%; in the test with SK-MEL-5 melanoma, 96.5%. The growth is 94.8% in the test on UACC-62 melanoma; 93.5% in the test with LOX IMVI melanoma; 116% in the test with SK-MEL-28 melanoma; 108% with SK-MEL-2 melanoma; 81.4% in the test on EKVX NSCLC; 94.7% in the test with SN12C renal. Besides, the growth was 74.6% in the test on UO-31 renal; 145% in the test with TK-10 renal; 92.3% with ACHN renal; 80.3% in the test with CAKI-1 renal; 83.7% with A498 renal; 94.9% with CCRF-CEM leukemia. In addition, the growth in the test on MOLT-4 leukemia is 95.6%.

For the molecule `COc1ccc(C(=O)c2sc3nc(-c4ccccc4OC)ccc3c2N)cc1OC`, the growth in the test on HCT-15 colon is 58.5%; in the test with HT29 colon it was 56.2%; in the test on SNB-75 CNS it was 73.2%; with SNB-19 CNS, 78.2%; with U251 CNS, 63.2%; in the test with PC-3 prostate it was 30.9%. The growth was 8.53% (active) with SK-MEL-5 melanoma; 67.8% in the test on UACC-62 melanoma; 88.8% with SK-MEL-28 melanoma; 89.5% in the test with SK-MEL-2 melanoma; 66.1% with SN12C renal; 53.4% with UO-31 renal. Also, the growth with TK-10 renal is 79.7%; with ACHN renal, 66.9%; with CAKI-1 renal, 62.4%; in the test with A498 renal, 47.7%; in the test with CCRF-CEM leukemia, 26.5%; with MOLT-4 leukemia, -45% (active).

On to `COc1ccccc1-c1ccc2c(N)c(C(=O)c3ccc4c(c3)OCO4)sc2n1`, for which the growth was 38.8% in the test on HCT-15 colon; 47% in the test with HT29 colon; 85.1% in the test on SNB-75 CNS; 82.1% in the test on SNB-19 CNS; 63.7% in the test on U251 CNS; 56.6% in the test with SK-MEL-5 melanoma. The growth was 42% in the test with UACC-62 melanoma; 58% with LOX IMVI melanoma; 71.3% with SK-MEL-28 melanoma; 64.2% with SN12C renal; 78.5% with UO-31 renal; 73.8% in the test with TK-10 renal. Also, the growth is 88.6% in the test on ACHN renal; 70.2% in the test on CAKI-1 renal; 60.1% in the test with A498 renal; 60.2% in the test on CCRF-CEM leukemia; 36.6% in the test with MOLT-4 leukemia.

For `Nc1cc(-c2nc3sccn3c2-c2ccnc(NCCCNS(=O)(=O)c3ccc(F)cc3)n2)ccc1F`, the growth in the test on HCT-15 colon was 28.3%; in the test with HT29 colon, 17.8%; in the test with SNB-75 CNS, 68.7%; in the test with SNB-19 CNS, 88%; with PC-3 prostate, 48.6%; with SK-MEL-5 melanoma, 27.2%. Besides, the growth was 21.2% with UACC-62 melanoma; 34.1% in the test on LOX IMVI melanoma; 50.7% in the test on SK-MEL-28 melanoma; 60.4% in the test with SK-MEL-2 melanoma; 58.3% in the test on EKVX NSCLC; 48.9% in the test on SN12C renal. The growth in the test with UO-31 renal is 30.7%; in the test with TK-10 renal, 98.3%; with ACHN renal, 32.5%; in the test on CAKI-1 renal, 29.7%; in the test on A498 renal it was 54.3%; in the test on CCRF-CEM leukemia, 21.2%. In addition, in the test with MOLT-4 leukemia, the growth was 34%.

In the case of `COC(=O)C12C3C(=O)N(c4ccc(OC)cc4)C(=O)C3C(c3cn(-c4ccccc4)nc3C)N1[C@H](c1cn(-c3ccccc3)nc1C)[C@@H]1C(=O)N(c3ccc(OC)cc3)C(=O)[C@@H]12` (stereo partly specified), the growth is 101% in the test on HCT-15 colon; 103% in the test with HT29 colon; 89.9% in the test with SNB-75 CNS; 91.1% in the test on SNB-19 CNS; 93.9% in the test with U251 CNS; 87% in the test with PC-3 prostate. The growth in the test with SK-MEL-5 melanoma is 99.7%; with UACC-62 melanoma, 96.8%; with SK-MEL-28 melanoma, 105%; in the test with SK-MEL-2 melanoma, 107%; in the test with SN12C renal it was 104%; with TK-10 renal it was 96.5%. Moreover, the growth in the test with ACHN renal was 101%; with CAKI-1 renal, 91.7%; in the test with A498 renal it was 89.4%; in the test with CCRF-CEM leukemia, 104%; with MOLT-4 leukemia it was 81.8%.
